DRD3 agonist: activates the human D3 dopamine receptor; P35462; D3R DiscoveRx beta-arrestin cells, luminescence, 90 min; max activation, %; 410,000 tested, 0.58% active; in the data active = max activation above about 30%; also: 0% is about no effect
Target sequence (P35462 whole entry, looked up): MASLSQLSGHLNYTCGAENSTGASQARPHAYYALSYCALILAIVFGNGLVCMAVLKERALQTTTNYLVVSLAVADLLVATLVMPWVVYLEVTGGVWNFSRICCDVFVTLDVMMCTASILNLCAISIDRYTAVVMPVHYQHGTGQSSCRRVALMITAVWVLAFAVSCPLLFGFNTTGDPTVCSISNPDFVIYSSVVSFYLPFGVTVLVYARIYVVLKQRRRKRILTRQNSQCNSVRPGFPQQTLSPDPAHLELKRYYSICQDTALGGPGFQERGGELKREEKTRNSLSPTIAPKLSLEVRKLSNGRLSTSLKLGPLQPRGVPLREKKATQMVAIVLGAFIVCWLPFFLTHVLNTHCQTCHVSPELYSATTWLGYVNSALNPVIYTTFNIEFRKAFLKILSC
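Agonist mode: compounds and dopamine controls were applied to plated cells for 90 min at 37 degrees C after an overnight attachment at 1500 cells/well. Luminescent read-out followed 30 - 60 minutes at room temperature with DiscoveRx detection reagent.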
PI5P4Ka inh: PI5P4K alpha (human) kinase inhibition. P48426. 330,000 tested, 1.2% active. PI5P4Kalpha enzyme, ADP-Glo luminescence, 60 min; stronger effect = lower value. max response, %; active = max response of -50% or lower; inconclusive = between -30% and -50%; inactive = -30% or higher; also: value at the top dose of about 77 µM; % is scaled to controls: 0 for no effect and ±100 for the full control effect
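Compounds were pin-transferred onto PI5P4Kalpha and substrate in HEPES pH 7.4 buffer with EGTA, CHAPS and 5% DMSO. ATP (5 microM final) started the reaction, which ran 60 minutes at room temperature before ADP-Glo detection.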
PI4K2A block: blocks human PI4K2A kinase activity | activity change, negative = inhibition, % at 76.9 µM | purified PI4K2A, ADP-Glo luminescence, 1 h; stronger effect = lower value | 420,000 tested, 0.13% active | AID 1346378; in the data active = activity change below about -50%; inconclusive = mostly about -30% to -49%;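 also: -100% = wells without enzyme as full effect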
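Compounds are screened against recombinant PI4K2A using PI as substrate and ATP, the latter dispensed at 300 microM. Reactions run one hour at ambient temperature before ADP-Glo detection; full inhibition defined by wells lacking enzyme.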
LDHA inh: inhibitors of human lactate dehydrogenase A. 480,000 tested, 0.15% active. AID 1347041. activity change, % (values are at about 110 or 230 µM). P00338. purified LDHA, NADH/diaphorase-resazurin fluorescence; stronger effect = lower value; in the data active = activity change below about -30%; inconclusive = mostly about -25% to -30%;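 also: plate controls were DMSO wells for no effect and wells without enzyme for full effect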
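Human LDH5 (2 nM) was incubated with 0.06 mM NADH and 0.2 mM pyruvate for 5 min at room temperature in Tris pH 7.4. Remaining NADH was coupled through diaphorase/resazurin, and resorufin fluorescence was read at 0 and 20 min.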
DRD3 antagonist: D3 dopamine receptor (human) antagonism; D3R cells, DiscoveRx beta-arrestin luminescence, antagonist mode; stronger effect = lower value; max response, negative = inhibition, %; 360,000 tested, 2.5% active; AID 652054; in the data active = max response below about -50%; inconclusive = no clear call, values can overlap the other calls; also: % is scaled to controls: 0 for no effect and ±100 for the full control effect
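Cells plated overnight at 1500 cells/well, then exposed to library compounds with dopamine controls for 90 minutes at 37 degrees C. DiscoveRx reagent added for 30–60 minutes at room temperature; luminescence read, quantitative HTS format.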
* = called active by the depositor; u = inconclusive; x = no result given; ! = repeats disagree. In the library only some 3.3% were active in any assay of this set; here they are far more common.

SMILES	DRD3 agonist	PI5P4Ka inh	PI4K2A block	LDHA inh	DRD3 antagonist
Cc1ccc(C)c(N2CCN(C(=O)C3CCCN(c4ncnc5c4nc4n5CCCCC4)C3)CC2)c1 (stereo not given)	31*	12	0	0	59
O=C(CCC(=O)CCN1CCCCC1)CCN1CCCCC1	-1	2	-5	-3	-67*
CCSc1nnc(NC(=O)c2cnccn2)s1	-10	x	-2	1	-136*
CCCOC(=O)C1=C(C)Nc2nnnn2C1c1cc(Br)ccc1OCC (stereo not given)	x	x	x	-32*	x
c1ccc(CCN(Cc2ccccc2)C2CCN(C3CCCC3)CC2)cc1	-17	10	4	-12	-65*
Cc1ccc(-c2nc3c(c(=O)[nH]c(=O)n3Cc3ccccc3)n2Cc2ccccc2)o1	-4	u	2	-2	4
CCCCC[C@H]1CN(CCCC)C(=O)[C@@H]1CC(=O)NCc1ccccc1	34*	-6	1	-1	0
O=C1/C(=C/c2ccc(N3CCOCC3)o2)SC(=Nc2ccccc2)N1CCc1c[nH]c2ccccc12	-9	u	-3	4	-69*
CC(=O)NC(NC(C)=O)c1cccc(Oc2ccccc2)c1	x	x	x	-4	x
CCCCN(Cc1ccccc1)C(=O)c1cc2c(=O)n3ccccc3nc2n1C	x	x	x	-11	x
CC(C)(C)c1ccc(C(=O)N/N=C/CCc2ccccc2)cc1	x	x	x	-10	x
CCCCNCC#CCOc1cc(C)ccc1C(C)C	0	6	7	-11	-52*
OCCN1CCN(c2nc(NCc3ccco3)c3ccccc3n2)CC1	-20	-3	0	-10	-82*
Cc1ccc(-c2nnc(CCC(=O)Nc3cccc(S(=O)(=O)NC4CC4)c3)o2)cc1	x	x	x	1	x
O=C1C=C(c2ccc(CO)cc2)C[C@@H](c2ccc3c(c2)OCO3)C1	-27	-2	-1	-4	-51*
Clc1ccc(-c2nc3ncccn3c2Nc2ccc3c(c2)OCO3)cc1	-3	-6	11	-3	-8
Cc1nc(N2CCOCC2)[nH]c(=O)c1[N+](=O)[O-]	-5	-9	-1	-5	-1
COCCN(C(=O)COC(=O)c1cnc(C)cn1)c1c(N)n(Cc2ccccc2)c(=O)[nH]c1=O	-13	6	-1	-3	-77*
NS(=O)(=O)c1ccc(N=Nc2c(O)c(C(=O)O)cc3ccccc23)cc1	-3	-95*	-18	11	-16
COC(=O)c1ccccc1OCCN1CCCCCC1	-23	-2	1	u	-57*
O=C(CSc1nnc(Cc2cccs2)n1C1CCCCC1)N1CCN(C(=O)c2ccco2)CC1	-8	-7	1	-12	-62*
COC(=O)c1ccc(NC(=O)CCN2CCN(c3ccccc3)CC2)cc1	2	-2	6	-5	0
[O-][n+]1c2ccccc2[n+]([O-])c2cc(O)ccc21	-12	-54*	-4	15	u
CCOc1ccc(Nc2nnc(SCc3nc4ccccc4c(=O)[nH]3)s2)cc1	-16	-7	3	-2	-62*
CC(=O)Nc1ccc(SCC(=O)O)cc1	3	3	0	-4	5
SMILES	DRD3 agonist	PI5P4Ka inh	PI4K2A block	LDHA inh	DRD3 antagonist
C=CCOc1ccc(/C=C\c2nc(O)c([N+](=O)[O-])c(=O)[nH]2)cc1OC	-6	u	-1	-2	-25
O=C(NCCN1CCN(c2ccccc2)CC1)Nc1ccccc1Cl	7	-1	2	-3	-83*
Cc1nc(N2CCCCC2)sc1C(=O)c1ccc(SCCO)c([N+](=O)[O-])c1	1	-68*	3	9	-17
COc1cc(OC)cc(-c2c(-c3cccs3)c3cc(-c4ccc(N(C)C)nc4)ccc3n2C)c1	47*	-6	2	0	0
O=C(c1ccc(F)cc1F)N(Cc1ccccn1)CC1CCCO1 (stereo not given)	x	x	7	x	x
CCC(CC)C(=O)Nc1nnc(CCc2ccccc2)s1	1	-1	4	-8	2
CCN(CC)CCCNC(=O)C1c2ccccc2C(=O)N(CCOC)C1c1ccc(F)cc1 (stereo not given)	3	-5	-6	-7	4
COc1ccc(C2=Nc3ccc(C)cc3C(c3ccccc3)N2CC(=O)NN)cc1 (stereo not given)	-31	-1	-17	-4	-105*
O=c1c2cnc3c(-c4ccccc4)cnn3c2ccn1CCN1CCOCC1	x	x	x	9	x
COc1ccc(C(=O)NCc2ccc(Cl)c(Cl)c2)cc1OC	-4	7	-1	4	-2
CCC(=O)Oc1ccc2c(C)c(Cc3ccccc3)c(=O)oc2c1	x	x	x	-10	x
CCCCCC(=O)N1C[C@@H](O)[C@H](n2cc(-c3ccc(F)cc3)nn2)C[C@@H]1c1ccc(C)cc1	1	2	-5	-19	5
O=C1C=C(O)c2[nH]c(=O)ccc2C1=O	-15	-57*	u	41	-30
COc1ccc(NCc2nc3ccccc3n2CCOc2ccc(C)cc2)cc1	5	-15	4	-3	-52*
Cc1ccc(OCCN2CCN(C(=O)CCC(=O)Nc3nnc(C(C)C)s3)CC2)cc1	33*	4	-14	-2	-20
CCCCOc1ccc(C(=O)CCN2CCCCC2)cc1	-44	-25	20	-3	-56*
Cc1ccccc1NC(=O)CSC(N)=O	-4	1	-10	-6	-11
CCOC(=O)C(CC)Oc1ccc2c(=O)c(Oc3ccccc3Br)coc2c1 (stereo not given)	x	x	x	-31*	x
O=C(CN1CCCC1c1cccs1)C12CC3CC(CC(C3)C1)C2 (stereo not given)	x	x	x	0	x
COc1ccc2[nH]cc(CCn3ccc4c(cnc5ncnn54)c3=O)c2c1	x	x	x	-2	x
Cc1cc(-c2n[nH]c(=S)n2N=Cc2c3ccccc3cc3ccccc23)n[nH]1	x	x	-5	x	x
COc1ccc(C(=O)/C=C/c2ccc(O)cc2)c(O)c1CC=C(C)C	13	49	-7	-8	-67*
COc1ccc(-c2nc(-c3ccc(Br)cc3)no2)cc1	x	x	x	0	x
C[C@@H]1CCCN1c1cccc2c1S(=O)(=O)N1CC[C@@H](C1)O2	x	x	1	x	x
O=[N+]([O-])c1ccccc1/C=N/Nc1ccc(S(=O)(=O)Nc2cccc(Cl)c2)cc1[N+](=O)[O-]	x	x	x	-17	x
c1ccc2c(CNC3CCCC3)cccc2c1	x	x	x	-5	x
Fc1ccc(OCc2nc3ccccc3n2C(F)F)c(F)c1	x	x	x	-2	x
Cc1nnc(Nc2ccc3c(c2)OCO3)c2ccccc12	-8	4	7	-1	-63*
CC(C)Cn1c(SCC(=O)Nc2ccc3c(c2)OCO3)nc2cc(Cl)ccc2c1=O	x	x	x	5	x

Screening results deposited in PubChem by National Center for Advancing Translational Sciences (NCATS).
